# Test results reported in the supplement of paper PMC4188521.
# Compound: CCc1cnn2c(NCc3ccc[n+]([O-])c3)cc(N3CCCC[C@H]3CCO)nc12 [dinaciclib]
# Assay: cell viability remaining relative to DMSO control; higher = less cytotoxic (more viable cells)
# Conditions: 100 nM; 24 h
# In short: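 Remaining viability, expressed as a percentage of the DMSO control, compares luminescence in treated wells with that in DMSO-treated control wells. Solid tumour cell lines from commercial banks received 100 nM of the test compound for 24 hr, with final DMSO kept at ≤0.2%. Viability was read as ATP luminescence using CellTiter-Glo, and values are means from 2–6 plates run in triplicate wells.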
row,Target,cell viability remaining [%]
1,H2030,91.9
2,LS180,85.7
3,CALU1,78.1
4,A673,29.2
5,WM115,69.1
6,A172,73.1
7,SCC9,64.4
8,COLO829,24.8
9,SW1417,83.7
10,HUTU80,27.1
11,DU145,81.7
12,SH4,64.5
13,CAMA1,51.8
14,HCT116,55.4
15,SNB19,70.1
16,H4,34.1
17,H226,56.1

row,Target,cell viability remaining [%]
1,H1792,60.9
2,DKMG,44
3,SW480,81.7
4,DV90,56.2
5,SKLU1,82.6
6,MG63,86.8
7,HS746T,83
8,AGS,46.7
9,HEC251,91.8
10,HMCB,37.5
11,FADU,31.8
12,SKCO1,89.8
13,MFE319,78.3
14,BXPC3,29.4
15,OVISE,94.6
16,OE33,51.6
17,PC3,66.2
